In PubChem BioAssay (NCI):
This is part of a sample that, as a whole, favours compounds with a hit. Of some 79,000 tested, about 15% had one in any assay. Activity calls are given as the source filed them. Cut-off read from the data, not from the text of the source: active = growth inhibition above about 70%; inactive = the rest.

Tests used:
[1] = NCI Yeast Anticancer Drug Screen. Data for the rad52 strain (AID 147);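 note: 0% = growth of vehicle-treated control cultures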; settings: S. cerevisiae rad52 mutant growth inhibition, hits give high values
Method in brief: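 Yeast strain carrying a DNA damage repair alteration was exposed to test compounds. Growth inhibition was measured relative to vehicle-treated controls.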

[2] = NCI Yeast Anticancer Drug Screen. Data for the rad50EPP+ strain (AID 151);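 note: 0% = growth of vehicle-treated control cultures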; settings: S. cerevisiae rad50 mutant strain, hits give high values
Method in brief: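 Yeast strain carrying rad50 alteration (rad50EPP+) exposed to compounds; growth inhibition measured relative to vehicle-treated controls.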

[3] = NCI Yeast Anticancer Drug Screen. Data for the mgt1 strain (AID 153); settings: S. cerevisiae mgt1 mutant growth inhibition, hits give high values
Method in brief: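 Yeast mgt1 strain (DNA repair/cell-cycle alteration panel) exposed to compounds; growth inhibition measured relative to vehicle-treated controls.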

[4] = NCI Yeast Anticancer Drug Screen. Data for the rad50 strain (AID 155);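 note: 0% = growth of vehicle-only cultures of the same strain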; settings: S. cerevisiae rad50 strain growth inhibition, hits give high values
Method in brief: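 A DNA repair-deficient yeast mutant serves as the test organism; compound-induced growth inhibition is calculated against vehicle-treated cells.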

[5] = NCI Yeast Anticancer Drug Screen. Data for the mec2-1 strain (AID 157); settings: S. cerevisiae mec2-1 strain, hits give high values
Method in brief: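 mec2-1 yeast strain, carrying an alteration in DNA damage repair or cell cycle control, was exposed to compounds; growth inhibition was measured relative to vehicle-treated controls.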

[6] = NCI Yeast Anticancer Drug Screen. Data for the rad14 strain (AID 159);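 note: 0% = growth of vehicle-treated control cultures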; settings: S. cerevisiae rad14 strain growth inhibition, hits give high values
Method in brief: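 Vehicle-treated cultures served as the baseline for growth inhibition of a DNA repair-mutant yeast strain exposed to each compound.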

[7] = NCI Yeast Anticancer Drug Screen. Data for the sgs1 mgt1 strain (AID 161);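 note: 0% = growth of cultures given vehicle only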; settings: S. cerevisiae sgs1 mgt1 strain, hits give high values
Method in brief: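 This yeast growth screen uses a strain with defined DNA-repair lesions; compound-treated growth is compared with vehicle-treated growth.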

[8] = NCI Yeast Anticancer Drug Screen. Data for the CLN2oe strain (AID 163);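 note: 0% = growth of vehicle-only control cultures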; settings: S. cerevisiae CLN2oe strain, hits give high values
Method in brief: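 Yeast cells carrying a defined cell-cycle control alteration were exposed to test compounds. Growth inhibition was scored against vehicle-treated control cultures.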

[9] = NCI Yeast Anticancer Drug Screen. Data for the cln2 rad14 strain (AID 165);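 note: 0% = growth equal to vehicle treated cultures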; settings: S. cerevisiae cln2 rad14 strain, hits give high values
Method in brief: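 Yeast carrying cln2 and rad14 alterations (cell cycle control and DNA damage repair) were exposed to compounds. Growth inhibition was measured against vehicle-treated controls.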

[10] = NCI Yeast Anticancer Drug Screen. Data for the bub3 strain (AID 167); settings: S. cerevisiae bub3 mutant strain, hits give high values
Method in brief: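 Inhibition values come from growth of compound-treated mutant yeast normalised to vehicle-treated controls.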

[11] = NCI Yeast Anticancer Drug Screen. Data for the wt2 strain (AID 169);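 note: 0% = growth of vehicle-treated yeast cultures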; settings: S. cerevisiae wt2 strain growth inhibition, hits give high values
Method in brief: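 Yeast cells were exposed to test compounds, and growth inhibition was measured relative to vehicle-treated controls.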

[12] = NCI Yeast Anticancer Drug Screen. Data for the mlh1 strain (AID 171);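 note: 0% = growth of vehicle-treated control cultures of the same strain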; settings: S. cerevisiae mlh1 strain growth inhibition, hits give high values
Method in brief: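 Yeast carrying a defined genetic alteration in DNA damage repair or cell cycle control were exposed to test compounds. Growth inhibition was measured relative to vehicle-treated controls.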

[13] = NCI Yeast Anticancer Drug Screen. Data for the sgs1 strain (AID 173);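 note: 0% = growth of vehicle-only control cultures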; settings: S. cerevisiae sgs1 mutant, hits give high values
Method in brief: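 Yeast mutant strains carrying defined defects in DNA damage repair or cell cycle control were exposed to test compounds. Growth inhibition was scored against vehicle-treated controls.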

[14] = NCI Yeast Anticancer Drug Screen. Data for the mlh1 rad18 strain (AID 175); settings: S. cerevisiae mlh1 rad18 strain growth inhibition, hits give high values
Method in brief: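 Growth inhibition of the yeast strain was measured after compound exposure and expressed relative to vehicle-treated controls. The strain carries defined defects in DNA damage repair.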

[15] = NCI Yeast Anticancer Drug Screen. Data for the rad18 strain (AID 177); settings: S. cerevisiae rad18 mutant growth inhibition, hits give high values
Method in brief: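 Yeast carrying a defined DNA damage repair alteration were exposed to compounds. Growth inhibition was expressed relative to vehicle-treated controls.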

[16] = NCI Yeast Anticancer Drug Screen. Data for the wt1 strain (AID 149);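 note: 0% = growth of vehicle-treated wt1 cultures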; settings: S. cerevisiae wt1 strain (SPY 50644) growth inhibition, hits give high values
Method in brief: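 Vehicle-normalised growth inhibition; strain wt1; compound exposure.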

[17] = at 5.0 µM (retest, dose inferred, filed as 0.5)
[18] = at 50.0 µM (retest, dose inferred, filed as 5.0)

Measured: growth inhibition

COc1cc(C(=O)C=O)cc(OC)c1OC
inactive: [1]; at 1.2 µM 1% | [1]; at 3.7 µM 3% | [1]; at 11.0 µM 1% | [1]; at 33.0 µM 0% | [2]; at 1.2 µM 1% | [2]; at 3.7 µM 5% | [2]; at 11.0 µM 6% | [2]; at 33.0 µM 16% | [2]; at 100.0 µM 58% | [3]; at 1.2 µM 1% | [3]; at 3.7 µM -3% | [3]; at 11.0 µM -4% | [3]; at 33.0 µM 14% | [4]; at 1.2 µM 0% | [4]; at 3.7 µM -5% | [4]; [17] -156% | [4]; at 11.0 µM 9% | [4]; at 33.0 µM 19% | [4]; [18] 44% | [4]; at 50.0 µM 44.3% | [5]; at 1.2 µM 1% | [5]; at 3.7 µM -1% | [5]; [17] -53% | [5]; at 11.0 µM 6% | [5]; at 33.0 µM -4% | [5]; [18] 3% | [5]; at 50.0 µM 57% | [6]; at 1.2 µM -3% | [6]; at 3.7 µM -7% | [6]; at 11.0 µM -5% | [6]; at 33.0 µM 9% | [7]; [17] -67% | [7]; [18] 60% | [8]; at 1.2 µM 0% | [8]; at 3.7 µM -5% | [8]; at 11.0 µM -7% | [8]; at 33.0 µM 6% | [9]; [17] -65% | [9]; [18] 8% | [9]; at 50.0 µM 37.5% | [10]; at 1.2 µM -6% | [10]; at 3.7 µM -6% | [10]; [17] -66% | [10]; at 11.0 µM -8% | [10]; at 33.0 µM -8% | [10]; [18] 33% | [10]; at 50.0 µM 31.9% | [11]; at 1.2 µM 2% | [11]; at 3.7 µM 1% | [11]; at 11.0 µM 0% | [11]; at 33.0 µM 0% | [12]; at 1.2 µM 9% | [12]; at 3.7 µM -3% | [12]; at 11.0 µM -6% | [12]; at 33.0 µM -8% | [13]; at 1.2 µM 1% | [13]; at 3.7 µM 4% | [13]; at 11.0 µM 3% | [13]; at 33.0 µM 31% | [14]; [17] -129% | [14]; [18] 52% | [14]; at 50.0 µM 67.4% | [15]; at 1.2 µM 0% | [15]; at 3.7 µM -2% | [15]; at 11.0 µM -2% | [15]; at 33.0 µM 5%
active: [1]; at 100.0 µM 86% | [3]; at 100.0 µM 94% | [4]; at 100.0 µM 91% | [5]; at 100.0 µM 90% | [6]; at 100.0 µM 95% | [7]; at 50.0 µM 73% | [8]; at 100.0 µM 85% | [10]; at 100.0 µM 87% | [11]; at 100.0 µM 88% | [12]; at 100.0 µM 88% | [13]; at 100.0 µM 97% | [15]; at 100.0 µM 91%

BrC1C2CCC3OC3C12 (stereo unspecified)
inactive: [1]; at 1.2 µM 3% | [1]; at 3.7 µM 16% | [16]; at 1.2 µM 0% | [16]; at 3.7 µM 1% | [3]; at 1.2 µM 2% | [3]; at 3.7 µM 3% | [4]; at 1.2 µM 3% | [4]; at 3.7 µM 7% | [4]; [17] 41% | [5]; at 1.2 µM 0% | [5]; at 3.7 µM 5% | [5]; [17] 28% | [6]; at 1.2 µM 0% | [6]; at 3.7 µM 3% | [7]; [17] 65% | [8]; at 1.2 µM 2% | [8]; at 3.7 µM -3% | [8]; at 11.0 µM 53% | [9]; [17] 8% | [10]; at 1.2 µM -4% | [10]; at 3.7 µM -5% | [10]; [17] 2% | [10]; at 11.0 µM 42% | [11]; at 1.2 µM -1% | [11]; at 3.7 µM 2% | [13]; at 1.2 µM -1% | [13]; at 3.7 µM 11% | [15]; at 1.2 µM 1% | [15]; at 3.7 µM 7%
active: [1]; at 11.0 µM 97% | [1]; at 33.0 µM 99% | [1]; at 100.0 µM 99% | [16]; at 11.0 µM 96% | [16]; at 33.0 µM 98% | [16]; at 100.0 µM 99% | [3]; at 11.0 µM 77% | [3]; at 33.0 µM 99% | [3]; at 100.0 µM 99% | [4]; at 11.0 µM 92% | [4]; at 33.0 µM 97% | [4]; [18] 99% | [4]; at 50.0 µM 99.5% | [4]; at 100.0 µM 98% | [5]; at 11.0 µM 93% | [5]; at 33.0 µM 99% | [5]; [18] 100% | [5]; at 50.0 µM 99.7% | [5]; at 100.0 µM 99% | [6]; at 11.0 µM 98% | [6]; at 33.0 µM 99% | [6]; at 100.0 µM 99% | [7]; [18] 100% | [7]; at 50.0 µM 99.5% | [8]; at 33.0 µM 99% | [8]; at 100.0 µM 99% | [9]; [18] 99% | [9]; at 50.0 µM 99% | [10]; at 33.0 µM 99% | [10]; [18] 100% | [10]; at 50.0 µM 99.3% | [10]; at 100.0 µM 99% | [11]; at 11.0 µM 98% | [11]; at 33.0 µM 99% | [11]; at 100.0 µM 99% | [13]; at 11.0 µM 98% | [13]; at 33.0 µM 99% | [13]; at 100.0 µM 99% | [14]; [17] 74% | [14]; [18] 99% | [14]; at 50.0 µM 99.5% | [15]; at 11.0 µM 95% | [15]; at 33.0 µM 98% | [15]; at 100.0 µM 99%

O=C1C[C@H]2[C@H](c3ccc(Br)cc3)[C@H]3C(=O)c4ccccc4NC(=O)[C@@H]3[C@@]2(O)c2ccccc2N1
inactive: [1]; at 1.2 µM 5% | [1]; at 3.7 µM 7% | [1]; at 11.0 µM 8% | [1]; at 33.0 µM 38% | [1]; at 100.0 µM 33% | [2]; at 1.2 µM 0% | [2]; at 3.7 µM 2% | [2]; at 11.0 µM 3% | [2]; at 33.0 µM 3% | [2]; at 100.0 µM 3% | [3]; at 1.2 µM 5% | [3]; at 3.7 µM 11% | [3]; at 11.0 µM 12% | [3]; at 33.0 µM 45% | [3]; at 100.0 µM 36% | [4]; at 1.2 µM 3% | [4]; at 3.7 µM 6% | [4]; [17] -12% | [4]; at 11.0 µM 9% | [4]; at 33.0 µM 35% | [4]; [18] 14% | [4]; at 100.0 µM 35% | [5]; at 1.2 µM 9% | [5]; at 3.7 µM 11% | [5]; [17] 14% | [5]; at 11.0 µM 15% | [5]; at 33.0 µM 33% | [5]; [18] 19% | [5]; at 100.0 µM 33% | [6]; at 1.2 µM 6% | [6]; at 3.7 µM 9% | [6]; at 11.0 µM 16% | [6]; at 33.0 µM 32% | [6]; at 100.0 µM 27% | [7]; [17] -3% | [7]; [18] 2% | [8]; at 1.2 µM 9% | [8]; at 3.7 µM 16% | [8]; at 11.0 µM 16% | [8]; at 33.0 µM 38% | [8]; at 100.0 µM 38% | [9]; [17] -7% | [9]; [18] 27% | [10]; at 1.2 µM 3% | [10]; at 3.7 µM 7% | [10]; [17] 7% | [10]; at 11.0 µM 9% | [10]; at 33.0 µM 19% | [10]; [18] 56% | [10]; at 100.0 µM 23% | [11]; at 1.2 µM 6% | [11]; at 3.7 µM 11% | [11]; at 11.0 µM 15% | [11]; at 33.0 µM 28% | [11]; at 100.0 µM 30%
active: [4]; at 50.0 µM 96.8% | [5]; at 50.0 µM 97.8% | [7]; at 50.0 µM 96.4% | [9]; at 50.0 µM 97% | [10]; at 50.0 µM 72%
